Results reported in PubChem BioAssay (NCI).
This is part of a sample that, as a whole, favours compounds with a hit. Of some 83,000 tested, about 20% had one in any assay.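 Growth was measured after 48 h exposure to one concentration of compound in 96-well plates. Values under 10 count as active.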 A number with no mark means an inactive call. Calls of active or inactive are those of the source.

System: PC-3 prostate
Test: NCI-60 one-dose screen, 48 h (100 = growth as untreated, 0 = no growth, -100 = all killed)
Details: 10 µM unless noted

Compound | growth
CN1CCN(Cc2ccc(NC(=O)c3cncc(C#Cc4cnc5ccc(N6CCN(C)CC6)nn45)c3)cc2C(F)(F)F)CC1 | -18.6% (active)
O=C(O)c1cn(C2CC2)c2cc(N3CCN(C(=O)CN4C(=O)CSC4=O)CC3)c(F)cc2c1=O | 91.2%
NC/C(=C/F)COc1ccc2nc(NCc3cccnc3)oc2c1 | 104%
C=C(C)[C@@H]1CC[C@]2(C(=O)NCCCCCN(CCC#N)CCC#N)CC[C@]3(C)[C@H](CC[C@@H]4[C@@]5(C)CCC(=O)C(C)(C)[C@@H]5CC[C@]43C)[C@@H]12 | 92.3%
CCCCNNC(=O)c1ccc(-c2cccc(F)c2F)cc1 | 45.9%
C#Cc1ccc(C(=O)NCc2ccc(/C=C/C(=O)c3nccn3C)cc2)cc1 | 30.7%
COc1ccc(/C(N)=N/C(N)=N/c2nc3ccccc3s2)cc1 | 62%
O=C(CN1CCN(c2cc(=O)[nH]c3ccc(F)cc23)CC1)Nc1ccc(Cl)cc1 | 78.6%
Cc1ccc(-n2cc(/C=C/C(=O)c3ccc(O)cc3)c(-c3ccc(S(C)(=O)=O)cc3)n2)cc1 | 69.9%
O=S(=O)(NCCCNc1nccc(-c2[nH]c(-c3ccccc3)nc2-c2ccc(Cl)c(O)c2)n1)c1cccc(F)c1 | 46.8%
Cc1cc(-c2ccc(Cl)cc2)n(Cc2nnc(SCC(=O)Nc3ccc(S(N)(=O)=O)cc3)n2C2CCCCC2)n1 | 101%
Oc1cccc2ccc(-c3nnc(SCc4ccc(O)c5ncccc45)n3-c3ccccc3)nc12 | 12.4%
Cc1ccc(-c2nn(-c3ccccc3)cc2/C=C/C(=O)c2ccc(NC(=O)CCCCCCC(=O)NO)cc2)cc1 | 74.6%
CC(C)(C)c1ccc(C(=O)Nc2sc3c(c2C(N)=O)CCC(O)C3)cc1 (stereo not drawn) | 54.1%
O=C(Nc1ccc2c(ccn2Cc2ccccn2)c1)c1ccnnc1 | 91.4%
CC(C)(C)c1ccc(C(=O)Nc2sc3c(c2C(N)=O)CC/C(=N\O)C3)cc1 | 18.7%
NC(N)=Nc1ccc(Oc2cccc(Nc3ccc(Cl)cc3)c2)cn1 | -77.5% (active)
CCc1cccc(NC(=O)CNc2cc(S(=O)(=O)N(C)C)cc(C)c2C)c1 | 81.6%
COc1ccc(N2C(=O)c3cc(Cl)ccc3NC2SCc2ccccc2)cc1 (stereo not drawn) | 84.8%

Compound | growth
O=C(CN1CCN(c2cc(=O)n(-c3ccccc3)c3ccccc23)CC1)Nc1nc(-c2ccc(Cl)cc2)cs1 | 35%
COc1ccc(C2c3sc4c(C)cccc4c3Oc3nc(CC(=O)Nc4ccccc4)[nH]c(=O)c32)cc1 (stereo not drawn) | 83.1%
O=C(/C=C/c1ccc(F)cc1)c1ccc(O)cc1 | 95.4%
Cn1ccnc1C(=O)/C=C/c1ccc(NC(=O)c2c(F)c(F)c(F)c(F)c2F)cc1 | 100%
Nc1cc(-c2c[nH]c3ccc(Br)cc23)nc2cc(-c3c[nH]c4ccc(Br)cc34)nn12 | 14.5%
C#CCC#CCN1CCC[C@H]1C(=O)NCC(=O)OC | 98.4%
COc1cc(/C=C/C(=O)c2ccc(NC(=O)CSc3nnc(-c4ccc(-c5nc6ccc(Cl)cc6[nH]5)cc4)o3)cc2)cc(OC)c1OC | 92.2%
Oc1cccc2ccc(-c3nnc(SCc4ccc(O)c5ncccc45)o3)nc12 | 9.67% (active)
NS(=O)(=O)c1ccc(Nc2nc(SCc3ccccc3)nc3ccccc23)cc1 | 54.1%
O=C1[C@@H]2Cc3c([nH]c4ccccc34)[C@H](c3c(Cl)cccc3Cl)N2C(=O)CN1C1CCN(CC2CCCCC2)CC1 | 20.6%
NS(=O)(=O)c1ccc(Nc2nc(N/N=C/c3c[nH]c4ccccc34)nc(Nc3ccccc3)n2)cc1 | 26%
N#Cc1c(-c2cccs2)cc(-c2cnccn2)nc1SCC(=O)Nc1ccc(Br)cc1 | 86.9%
COc1ccc(Cn2cc3c(c2-c2cc(OC)c(OC)c(OC)c2)CCc2c(CN4CCOCC4)noc2-3)cc1 | 31.9%
C=CCn1c(SCC(=O)Nc2ccc(C(=O)/C=C/c3ccc(C)cc3)cc2)nnc1-c1c[nH]c2ccccc12 | 66.5%
COc1ccccc1C(=O)Nc1cccc2c1C(=O)C(=O)C=C2 | 89.8%
COc1cc(-c2nn(C(C)(C)C)cc2-c2ccnc(NCCCNS(=O)(=O)c3ccc(Cl)cc3)n2)ccc1Cl | 30.5%
CCc1cccc2c3c(sc12)C(c1ccc(Cl)cc1)C(C#N)=C(/N=C/c1ccc(Cl)cc1)O3 (stereo not drawn) | 16.5%
C=C(C=O)[C@@H]1CC[C@]2(COC(C)=O)CC[C@]3(C)C(CC[C@@H]4[C@@]5(C)CC[C@H](OC(C)=O)C(C)(C)[C@@H]5CC[C@]43C)[C@@H]12 (stereo partly drawn) | 6.79% (active)
COc1ccccc1N1CCN(C2=CC(=O)C(C)=C(C)C2=O)CC1 | 95.9%
